Source: PubChem BioAssay AID1159580 (chemical genetic matrix, 2015)
Several values for one entry are separate records, joined by “and”; a condition that tells them apart may be missing. Equal values may be shown once. Among all 5,500 compounds or so, about 2,000 (36%) were called active. About 18% were inconclusive and are not listed. Rule as the data show it: active = normalized growth mostly below about 0.91 (no sharp cut-off); inconclusive = no clear call, values can overlap the other calls; inactive = mostly above about 0.92. This is one part of the list.

Experiment: chemical genetic growth profiling, strain panel (AID 1159580);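 also: tested at 20 µM; growth read once vehicle control cultures reached saturation at 30 °C; 1 = growth at the plate median or of vehicle wells; lower values mean less growth of the strain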
Details: S. cerevisiae deletion strains, growth OD

Measured: normalized growth

CC(C)NCC(O)COc1cccc2ccccc12 (stereo unspecified)
inactive: locus YAL013W, strain DEP1, hits give low values 1.01 | locus YAL021C, strain ccr4, hits give low values 0.971 | locus YAL026C, strain drs2, hits give low values 1.03 | locus YAL030W, strain snc1, hits give low values 1.02 | locus YAL040C, strain CLN3, hits give low values 1.01 and 0.981 | locus YBL061C, strain skt5, hits give low values 1.01 | locus YBR009C, strain hhf1, hits give low values 1 | locus YBR023C, strain chs3, hits give low values 1.01 | locus YBR171W, strain sec66, hits give low values 1.01 | locus YBR231C, strain swc5, hits give low values 1.02 | locus YBR279W, strain paf1, hits give low values 1.01 | locus YCL011C, strain gbp2, hits give low values 1.01 | locus YCL016C, strain dcc1, hits give low values 0.995 | locus YCL061C, strain MRC1 (second series), hits give low values 1 and 1.02 | locus YCL061C, strain MRC1, hits give low values 1.02 | locus YCL069W, strain vba3, hits give low values 1.01 | locus YCR088W, strain abp1, hits give low values 1.01 | locus YDL005C, strain med2, hits give low values 1.01 | locus YDL040C, strain nat1, hits give low values 1.01 | locus YDR001C, strain nth1, hits give low values 1.02 | locus YDR069C, strain doa4, hits give low values 1.01 | locus YDR137W, strain rgp1, hits give low values 1.02 | locus YDR150W, strain NUM1, hits give low values 1 | locus YDR159W, strain sac3, hits give low values 0.992 | locus YDR195W, strain ref2 1.02 | locus YDR297W, strain sur2, hits give low values 1.01 | locus YDR334W, strain swr1, hits give low values 1.04 | locus YDR335W, strain msn5, hits give low values 1.01 | locus YDR363W, strain ESC2, hits give low values 1.01 and 0.959 | locus YDR392W, strain spt3, hits give low values 1.02 | locus YEL003W, strain gim4, hits give low values 1.03 | locus YEL037C, strain rad23, hits give low values 1.01 | locus YEL061C, strain CIN8 (second series), hits give low values 1.02 | locus YER002W, strain NOP16, hits give low values 0.992 and 1.01 | locus YER015W, strain faa2, hits give low values 1.01 | locus YER016W, strain bim1, hits give low values 1.01 | locus YER111C, strain swi4, hits give low values 1.03 | locus YER155C, strain BEM2 (second series), hits give low values 1.05 | locus YFR010W, strain ubp6, hits give low values 1.02 | locus YGL167C, strain pmr1, hits give low values 1.02 | locus YGL173C, strain kem1, hits give low values 1.01 | locus YGL227W, strain vid30, hits give low values 1 | locus YGL240W, strain doc1, hits give low values 1.02 | locus YGL253W, strain hxk2, hits give low values 1.02 | locus YGR078C, strain PAC10, hits give low values 1.02 and 1.01 | locus YGR229C, strain SMI1, hits give low values 1.08 | locus YHR013C, strain ard1, hits give low values 0.965 | locus YHR027C, strain rpn1, hits give low values 1.01 | locus YHR030C, strain SLT2, hits give low values 1.01 | locus YHR079C, strain IRE1, hits give low values 1.02 | locus YHR142W, strain chs7, hits give low values 1.05 | locus YJL092W, strain hpr5, hits give low values 1.01 | locus YJL095W, strain BCK1 (second series), hits give low values 1 | locus YJL095W, strain BCK1, hits give low values 0.967 | locus YJL115W, strain asf1, hits give low values 1.01 | locus YJL129C, strain trk1, hits give low values 1.01 | locus YJL154C, strain vps35, hits give low values 1.01 | locus YJL164C, strain tpk1, hits give low values 0.997 | locus YJL166W, strain qcr8, hits give low values 1.01 | locus YJR066W, strain TOR1, hits give low values 0.996 | locus YJR075W, strain HOC1, hits give low values 1.01 and 1 | locus YKL160W, strain elf1, hits give low values 1.01 | locus YKR026C, strain gcn3, hits give low values 1.01 | locus YKR091W, strain srl3, hits give low values 1.02 | locus YLL001W, strain dnm1, hits give low values 1.02 | locus YLL026W, hits give low values 1.01 | locus YLL041C, strain sdh2, hits give low values 1.01 | locus YLR027C, strain aat2, hits give low values 1.01 | locus YLR113W, strain HOG1, hits give low values 0.976 | locus YLR221C, strain rsa3, hits give low values 0.972 | locus YLR258W, strain gsy2, hits give low values 1 | locus YLR262C, strain YPT6 (second series), hits give low values 1 | locus YLR320W, strain mms22, hits give low values 0.997 | locus YLR342W, strain FKS1, hits give low values 1.01 | locus YLR357W, strain rsc2, hits give low values 1.07 | locus YLR370C, strain arc18, hits give low values 1.01 | locus YLR384C, strain iki3, hits give low values 1.01 | locus YML120C, strain ndi1, hits give low values 1.01 | locus YMR058W, strain fet3, hits give low values 1.02 | locus YMR125W, strain sto1, hits give low values 1.07 | locus YMR129W, hits give low values 1.01 | locus YMR205C, strain PFK2, hits give low values 1.02 | locus YMR231W, strain pep5, hits give low values 1.01 | locus YMR263W, strain SAP30, hits give low values 1 | locus YMR307W, strain GAS1, hits give low values 1.01 | locus YNL071W, strain lat1, hits give low values 1.01 | locus YNL128W, strain TEP1, hits give low values 0.995 | locus YNL175C, strain NOP13, hits give low values 1.02 and 1.01 | locus YNL183C, strain NPR1, hits give low values 1.01 | locus YNL197C, strain WHI3, hits give low values 1 and 1.01 | locus YNL209W, strain ssb2, hits give low values 1 | locus YNL224C, strain SQS1, hits give low values 1.01 and 1.02 | locus YNL248C, strain rpa49, hits give low values 1.04 | locus YNL322C, strain KRE1 (second series), hits give low values 1 | locus YNL322C, strain KRE1, hits give low values 1.01 | locus YNR049C, strain mso1, hits give low values 1.01 | locus YOR001W, strain rrp6, hits give low values 1.02 | locus YOR070C, strain gyp1, hits give low values 1.01 | locus YOR080W, strain dia2, hits give low values 1.02 | locus YOR083W, strain WHI5 (second series), hits give low values 1.02 and 0.993 | locus YOR083W, strain WHI5, hits give low values 1.01 | locus YOR106W, strain vam3, hits give low values 1.03 | locus YOR231W, strain MKK1, hits give low values 1.01 | locus YOR265W, strain rbl2, hits give low values 1.02 | locus YOR270C, strain vph1, hits give low values 1.06 | locus YOR290C, strain snf2, hits give low values 1.01 | locus YPL051W, strain arl3, hits give low values 1 | locus YPL078C, strain atp4, hits give low values 1.06 | locus YPL106C, strain sse1, hits give low values 0.985 | locus YPL240C, strain hsp82, hits give low values 0.993 | locus YPL256C, strain CLN2, hits give low values 1.02
